DT40 TDP1 CPT: growth inhibition of DT40 Tdp1-/-;hTDP1 cells with camptothecin (screen for TDP1 inhibitors). Potency, µM (titrated, usually from 46.2 µM), actives largely listed as inhibitors. 420,000 compounds, 12% hits. chicken DT40 Tdp1-/-;hTDP1 cells + 20 nM CPT, ATP luminescence, 48 h; further: nearly all actives have a fitted effect of over 55% in size
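Chicken DT40 Tdp1-/- cells complemented with human TDP1, 400 cells/well, exposed to compounds plus 20 nM camptothecin for at least 48 h at 37 C; viability read as ATP content by CellTiter-Glo luminescence.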
IL1B secr inh: blocks inflammasome-driven IL-1 beta release | THP-1 LPS/ATP IL-1B secretion, AlphaLISA, 16 h; active compounds read low | activity change, % at 57.5 µM | 360,000 compounds, 4.7% hits | AID 743279; in the data active means activity change below about -50%; inconclusive means mostly about -30% to -49%
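Secreted IL-1B measured by AlphaLISA bead assay after 16 h compound exposure of THP-1 cells; compounds (final up to 57.5 uM) added 1 h before LPS (250 ng/mL) and ATP (1.25 mM) stimulation; lower signal means less secretion.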
HT1080-NT tox: kills 2HG-producing HT-1080-NT fibrosarcoma cells; HT-1080-NT fibrosarcoma viability, CellTiter-Glo ATP luminescence, 48 h; Potency, µM (top dose mostly 46.1 µM), most hits filed as cytotoxic; 360,000 compounds, 1.6% hits;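 further: NT is the 2HG producing partner of a matched IDH1 knockdown line; nearly all actives have a fitted effect of over 55% in size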
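Viability of the 2HG-overproducing fibrosarcoma line after 48 hours of compound exposure at 37 degrees C was determined by luminescence with CellTiter-Glo, and concentration-effect curves were then fitted and categorized.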
HT1080 IDH1KD tx: HT-1080 IDH1 knockdown cell toxicity (counter line) | AID 686971 | 360,000 compounds, 2% hits | Potency, µM (doses to about 46.1 µM), most hits filed as cytotoxic | HT-1080 IDH1 knockdown viability, ATP luminescence, 48 h
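Assay cells: HT-1080 with IDH1 knockdown, 750 per well, RPMI/5% FBS. Exposure: 48 h at 37 °C following 2 h pre-incubation. Read: CellTiter-Glo luminescence; fitted concentration-response, curve class assigned.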
ELG1 DNA repair: inhibitors of ELG1-dependent DNA repair in HEK293T cells; HEK293T ELG1-luciferase reporter, luminescence, 16 h; DNA damage induced by 5-fluorouridine; Potency, µM (highest dose often 46.1 µM), usual class: inhibitors; 330,000 compounds, 2.3% hits; AID 504467; further: nearly all actives have a fitted effect of over 55% in size
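Overnight (16 hr) co-exposure of 2,000 cells/well to 5-fluorouridine and compound at 37 °C preceded detection. Luciferase was quantified via ONE-Glo luminescence; loss of signal denotes inhibition.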
DT40 TDP1 no CPT: qHTS for Inhibitors of human tyrosyl-DNA phosphodiesterase 1 (TDP1): qHTS in cells in absence of CPT. AID 686978, 2013. Potency, µM (doses to about 46.2 µM), hits mostly inhibitors. DT40 Tdp1-/- hTDP1 cells, no CPT, ATP luminescence, 48 h. 420,000 compounds, 15% hits; further: nearly all actives have a fitted effect of over 55% in size
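Chicken DT40 Tdp1-/- cells stably complemented with human TDP1 were seeded at 400 cells/well with DMSO in place of 20 nM camptothecin. After compound pinning, cells grew at least 48 hr at 37 °C; viability read by CellTiter-Glo luminescence.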
Numbers stand for hits; i = inactive; ? = inconclusive; nt = no result shown. In the library only some 19% were active in any assay of this set; here they are far more common. Unless noted, the call rests on the fitted dose curve; in most records, active means well fitted curve in the direction sought with a large enough effect; inconclusive means small, poorly fitted or top-dose-only effect, or another doubt; inactive means no such curve, though single readings can be large; an effect the other way counts as inactive or inconclusive.

SMILES	DT40 TDP1 CPT	IL1B secr inh	HT1080-NT tox	HT1080 IDH1KD tx	ELG1 DNA repair	DT40 TDP1 no CPT
O=C(CSc1nnc(Cc2cccs2)n1C1CC1)NC1CCS(=O)(=O)C1 (stereo not given)	i	i	i	i	i	i
CSCCC(NC(=O)CCNC(=O)c1ccccc1Cl)c1nc2ccccc2[nH]1 (stereo not given)	i	i	i	i	i	i
CCCCN(C(=O)CCC(=O)Nc1cc(C)on1)C(C(=O)NC1CCCC1)c1cccc(OC)c1 (stereo not given)	8.2µM	i	i	i	i	?
O=c1n(Cc2ccc(Cl)cc2)nc2n1-c1ccccc1OC2	i	nt	nt	nt	nt	i
CCOc1ccc(C(=O)NCc2ccc3c(c2)CCN3C(=O)c2ccccc2)cc1	13µM	nt	nt	nt	nt	16µM
OCCNCc1cc(Br)ccc1OCc1ccc(Cl)cc1Cl	18µM	?	23µM	?	i	9.2µM
COCCNc1ncnc2c1ncn2[C@H]1CN(Cc2ccc(-c3ccccc3)cc2)C[C@@H](CO)O1	18.4µM	i	i	?	nt	20.6µM
O=C1C(=O)N(c2nccs2)C(c2ccccc2F)/C1=C(\O)c1ccc2c(c1)OCCO2 (stereo not given)	?	i	?	?	?	16µM
COc1cccc(C(=O)Nc2ccc(NC(=O)c3ccc(C(C)(C)C)cc3)cc2)c1	16µM	nt	nt	nt	nt	10µM
COc1ccccc1OCCCCn1c(-c2ccc(Cl)cc2)nc2ccccc2c1=O	i	nt	nt	nt	nt	i
CCCC/C(C)=N/NC(=O)CN(c1ccc(Br)cc1)S(=O)(=O)c1ccccc1	i	i	i	i	i	i
C[C@@H]1CN([C@H](C)CO)S(=O)(=O)c2ccc(Br)cc2O[C@@H]1CN(C)Cc1ccc(C(=O)O)cc1	i	i	i	i	nt	i
CC[C@]1(O)C[C@@H]2CN(CCc3c([nH]c4ccccc34)[C@@](C(=O)OC)(c3cc4c(cc3OC)N(C)C3[C@]45CCN4CC=C[C@](CC)(C45)[C@@H](OC(C)=O)[C@]3(O)C(=O)OC)C2)C1 (stereo not given in full)	0.025µM	nt	nt	nt	nt	0.016µM
COc1cccc(C2CC(=O)Nc3cc(C)c(C)cc32)c1 (stereo not given)	?	i	?	i	nt	15µM
CCN(CC(=O)Nc1c(F)cccc1F)C(=O)Cc1csc(-c2ccccc2)n1	i	i	i	i	i	i
c1ccc(NCCC2OCC3(CO2)COC(CCNc2ccccc2)OC3)cc1 (stereo not given)	?	i	i	i	nt	?
CSc1cccc(NC(=S)N2CCCN(Cc3ccc(F)cc3)C2)c1	?	-52.5	i	?	i	?
CN(C)C(=O)c1ccc(-c2ccc3ncnc(NCc4cccnc4)c3c2)cc1	i	nt	nt	nt	nt	i
O=C(N/C(=C/C=C/c1ccccc1)C(=O)N1CCCCC1)c1ccc([N+](=O)[O-])cc1	?	i	i	i	23µM	?
O=C(/C=C/c1ccc(Br)cc1)NC(=S)NNC(=O)c1ccco1	?	i	16.4µM	14.6µM	?	18.4µM
CC(=O)N(C(C)=O)c1ncc2c([nH]c3ccccc32)c1C#N	?	i	11µM	7.1µM	?	?
O=c1[nH]c(N/N=C/c2ccccc2)nc2ccccc12	i	i	i	i	?	?
CCOC(=O)C1(Cc2cccc(Cl)c2)CCCN(C(=O)c2cc(C(C)C)nn2C)C1 (stereo not given)	15µM	?	i	i	i	?
O=C(Nc1cccc(S(=O)(=O)N2CCOCC2)c1)C1=NN(c2ccccc2)C(=O)CC1	i	i	i	i	i	i
Cc1cc(C)cc(NS(=O)(=O)c2ccc3[nH]cc(C(=O)NCCc4ccccc4)c(=O)c3c2)c1	?	nt	nt	nt	nt	16.4µM
CCOC(=O)c1c(-c2ccccc2)nc2ccccn12	?	i	i	i	i	?
CCOc1ccc(-n2c(SCC(=O)Nc3ccc(C(=O)O)cc3)nc3ccccc3c2=O)cc1	i	i	i	i	i	i
CNCc1ccccc1Sc1cc(O)ccc1O	1.84µM	-100.0	?	?	i	3.66µM
COc1ccc2nc(N(CCN(C)C)C(=O)c3ccc4c(c3)OCCO4)sc2c1	i	i	i	i	i	i

Assay outcomes (PubChem BioAssay)
